# HT1080NT lethal: qHTS for induction of synthetic lethality in tumor cells producing 2HG: qHTS for the HT-1080-NT fibrosarcoma cell line | HT-1080-NT fibrosarcoma viability, CellTiter-Glo ATP luminescence, 48 h | Potency, µM (titrated, usually from 46.1 µM), inactives show at the highest dose activity, negative = less viability, actives largely listed as cytotoxic | hit rate 1.6% among 360,000 | AID 686970, 2013;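 further: NT is the 2HG producing partner of a matched IDH1 knockdown line; 0% = DMSO-treated cells and -100% = media-only wells without cells; nearly all actives have a fitted effect of over 55% in size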
#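 Fibrosarcoma NT cells, 750 per well in 5% FBS RPMI, were exposed to compound for 48 hours. Viability: CellTiter-Glo luminescence.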
# HT1080 IDH1KD tx: qHTS for induction of synthetic lethality in tumor cells producing 2HG: qHTS for the HT-1080-IDH1KD cell line. HT-1080 IDH1 knockdown viability, ATP luminescence, 48 h. Potency, µM (titrated, usually from 46.1 µM), for the others: top-dose activity, negative = toxicity, actives largely listed as cytotoxic. hit rate 2% among 360,000;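 further: 0% = DMSO wells and -100% = cell-free medium wells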
#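 Luminescent ATP read-out (CellTiter-Glo, 10 min at room temperature) after 48 h compound exposure at 37 °C gave viability of IDH1-knockdown HT-1080 cells. Activity was normalised to DMSO and cell-free wells, then fitted as concentration-response curves.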
# TDP1 cell CPT: qHTS for Inhibitors of human tyrosyl-DNA phosphodiesterase 1 (TDP1): qHTS in cells in presence of CPT; Potency, µM (series often up to 46.2 µM), for inactives: at the top dose activity change, negative = growth inhibition, actives largely listed as inhibitors; hit rate 12% among 420,000; chicken DT40 Tdp1-/-;hTDP1 cells + 20 nM CPT, ATP luminescence, 48 h; further: nearly all actives have a fitted effect of over 55% in size
#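 Chicken DT40 Tdp1-/- cells complemented with human TDP1, 400 cells/well, exposed to compounds plus 20 nM camptothecin for at least 48 h at 37 C; viability read as ATP content by CellTiter-Glo luminescence.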
# DT40 TDP1 no CPT: qHTS for Inhibitors of human tyrosyl-DNA phosphodiesterase 1 (TDP1): qHTS in cells in absence of CPT | DT40 Tdp1-/- hTDP1 cells, no CPT, ATP luminescence, 48 h | Potency, µM (series often up to 46.2 µM), for the others: top-dose activity change, negative = growth inhibition, usual class: inhibitors | hit rate 15% among 420,000; further: nearly all actives have a fitted effect of over 55% in size
#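 Chicken DT40 Tdp1-/- cells stably complemented with human TDP1 were seeded at 400 cells/well with DMSO in place of 20 nM camptothecin. After compound pinning, cells grew at least 48 hr at 37 °C; viability read by CellTiter-Glo luminescence.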
# KB-3-1 cytotox: qHTS assay for MDR1-selective chemotherapeutics: Primary screen using the parental adenocarcinoma cell KB-3-1 | KB-3-1 viability, CellTiter-Glo ATP luminescence, 72 h | Potency, µM (titrated, usually from 46.1 µM), usual class: cytotoxic | hit rate 1.4% among 400,000 | AID 1347075, 2019; further: nearly all actives have a fitted effect of over 60% in size
#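 Cytotoxicity measured as CellTiter-Glo luminescence after 72 h at 37 C. Compound titrations were pinned onto drug-naive KB-3-1 parental adenocarcinoma cells grown in DMEM with 10% FBS, and normalized data fitted to concentration-response curves.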
# KB-V1 cytotox: qHTS assay for MDR1-selective chemotherapeutics: Primary screen using the drug-selected MDR subline cells KB-V1 | KB-V1 MDR cells viability, CellTiter-Glo, 72 h | Potency, µM (series often up to 46.1 µM), hits mostly cytotoxic | hit rate 3.4% among 400,000; further: nearly all actives have a fitted effect of over 60% in size
#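 KB-V1 MDR subline cells in DMEM (phenol-red free, 10% FBS) exposed to compounds in qHTS concentration series for 72 h at 37 degrees C. Viability read by CellTiter-Glo luminescence; concentration-effect curves fitted after normalization and correction.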
# Starred values were filed as active, the others as inactive; i = inactive; ? = inconclusive; . = no result given; [ ] = another dose, or the depositor's remark. Sampled rows, rich in hits. Any-hit rate of the full collection: about 19%. The call rests on the fitted dose curve; in most records, active means well fitted curve in the direction sought with a large enough effect; inconclusive means small, poorly fitted or top-dose-only effect, or another doubt; inactive means no such curve, though single readings can be large; an effect the other way counts as inactive or inconclusive. Unless noted, on the % scale 0 is the no-effect control and ±100 the full control effect; potency means the concentration at half of the fitted maximal effect.
SMILES,HT1080NT lethal,HT1080 IDH1KD tx,TDP1 cell CPT,DT40 TDP1 no CPT,KB-3-1 cytotox,KB-V1 cytotox
Cn1c(=O)c2cc(NC(=O)Nc3cccnc3)ccc2n1-c1ccc(C(C)(C)C)cc1,21µM*,?,?,?,?,i
CC(C)(C)c1ccc(C(=O)N2CCC2(C)C(=O)NCc2cccc3ccccc23)cc1 (centres undefined),?,?,18µM*,-96%,?,i
COc1ccc(F)cc1-c1cc(NC(C)=O)c2ncc(-c3cc(OC)c(OC)c(OC)c3)n2c1,?,-2%,3.7µM*,2.9µM*,7.3µM*,i
N[C@H](C(=O)O)[C@H]1C[C@H]1C(=O)O,.,.,-26%,-26%,.,.
COCCn1c(SCC(=O)/C=C2\N(C)c3ccccc3C2(C)C)nnc1-c1ccncc1,-5%,-5%,23µM*,23µM*,i,i
Cc1ccc(S(=O)(=O)N2CCN(C(=O)c3ccc(Br)o3)CC2)c(C)c1,-20%,0%,?,?,?,?
CCC(C)(C)NC(=O)C(c1cccn1C)N(Cc1ccc(OC)cc1)C(=O)Cn1nnc2ccccc21 (centres undefined),?,-27%,?,?,?,?
COCCNC(=O)C1(C)CCN(C(=O)/C=C/c2ccccc2)C1 (centres undefined),14%,16%,-17%,0%,i,i
COc1ccc(-c2cn3cccnc3n2)cc1NC(=O)c1c(F)cccc1F,.,.,?,26µM*,.,.
COc1cc(NC(=O)c2ccc(F)cc2)c(OC)cc1NC(=O)CN1CCCCC1,-11%,-13%,?,16µM*,i,i
CCCCCCCCCCCCCC(=O)N[C@H](C)[C@@H](O)c1ccccc1,.,.,2%[4.12 µM],7%[4.12 µM],.,.
CC(C)(C)NC(=O)C1c2ccccc2OCC(=O)N1Cc1ccc2c(c1)OCO2 (centres undefined),9%,9%,-29%,-9%,i,i
CCCCC(c1nnnn1CC1CCCO1)N1CCN(c2nc3ccccc3s2)CC1 (centres undefined),-18%,-11%,23µM*,?,i,i
CC1(C)CC(=O)C=C(c2ccc(-c3cnc4ccccc4c3)cc2)C1=O,2%,7%,?,23µM*,i,i
Cc1cc(-n2c(C)cc(C(=O)CN3C(=O)NC4(CCCCCC4)C3=O)c2C)no1,-18%,-3%,-25%,?,i,?
O=C(O)CSCC(=O)NC1CCSC1=O (centres undefined),.,.,-11%,-5%,.,.
O=C(Cc1ccccc1)NC(Nc1ccccc1)C(Cl)(Cl)Cl (centres undefined),2%,0%,?,-20%,i,i
CC(C(=O)Nc1ccccc1C(F)(F)F)n1nc(-c2ccccc2)c2c(c1=O)CCCC2 (centres undefined),.,.,?,16µM*,?,i
COCCCNC(=O)c1oc2ccc(S(=O)(=O)N3CCOCC3)cc2c1C,-4%,1%,1%,-23%,i,i
CC(C)(C)NC(=O)NC(=O)Cn1cc(C(F)(F)F)ccc1=O,-6%,-7%,-13%,-5%,i,i
CCC1CCCCN1CCCNC(=O)Cn1ncc2c(C)n(Cc3ccccc3Cl)c(C)c2c1=O (centres undefined),-8%,0%,18µM*,18µM*,i,i
Cc1cnc(NC(=O)Nc2ccc(OCc3ccccc3)cc2)c(Br)c1,17%,15%,?,16µM*,i,i
CCc1nc2c(OCCC3CCCCC3)cccn2c1N(C)C(=O)c1cccs1,?,?,29µM*,21µM*,?,?
Cc1cc(C(=O)Nc2nc(-c3ccccn3)cs2)ccc1[N+](=O)[O-],-19%,?,2.3µM*,2.9µM*,?,?
C[C@H]1CCC(=O)N([C@H](COc2ccccc2)Cc2ccccc2)CC1,-5%,-14%,18µM*,16µM*,?,i
SMILES,HT1080NT lethal,HT1080 IDH1KD tx,TDP1 cell CPT,DT40 TDP1 no CPT,KB-3-1 cytotox,KB-V1 cytotox
COc1ccccc1NC(=O)c1nc[nH]c1C(=O)Nc1ccccc1OC,9%,0%,-28%,?,i,i
Cc1ccc(Cl)cc1N1CCN(C(=O)c2ccc(C)c(-n3c(C)nc4cccnc43)c2)CC1,.,.,7.3µM*,5.2µM*,i,i
Cc1ccc(S(=O)(=O)N2CCCC2)cc1C(=O)NCC(C)(C)N1CCOCC1,8%,14%,-21%,?,i,i
O=C(Nc1ccc2oc(=O)ccc2c1)c1ccc(-c2cccc([N+](=O)[O-])c2)o1,10µM*,8.2µM*,8.2µM*,7.3µM*,26µM*,i
Cn1c(CCNC(=O)c2ccco2)nc2cc(NC(=O)COc3ccc(Cl)cc3)ccc21,.,.,3%,-9%,i,i
O=C1c2ccccc2C(=O)C1c1ccnc2ccccc12,-9%,-8%,5.8µM*,13µM*,i,i
COc1ccc(S(=O)(=O)N2CCC(C(=O)NC3CCCCC3C)CC2)cc1 (centres undefined),-1%,7%,-5%,?,i,?
CCC1CN(C(=O)N2CCC(C(=O)NCCN(CC)CC)CC2)c2cc(C)ccc2O1 (centres undefined),.,.,-13%,-20%,.,.
CC1(C)Cc2c(cnn2-c2ccc(F)cc2)C(NC(=O)c2ccco2)C1 (centres undefined),-8%,3%,-10%,-26%,.,.
COc1ccc(N2CC(C)(C)[C@H](CC(=O)Nc3ccccc3)C2=O)cc1,1%,8%,0%,8%,i,i
Cc1ccc(NC(=O)C2CCN(C(=O)c3cnn(-c4ccccc4)c3-n3cccc3)CC2)cc1,.,.,?,13µM*,?,i
O=[N+]([O-])c1ccccc1/C=N/NC1=NCCN1,-1%,0%,2%,-8%,i,i
COc1cc(N=Nc2cccc(S(N)(=O)=O)c2)c2ccccc2c1N,21µM*,15µM*,?,18µM*,23µM*,i
Clc1ccc(Nc2c(-c3ccccc3Cl)nc3ccc(Cl)cn23)cc1,.,.,?,26µM*,i,i
CC(C)(CN1CCN(Cc2ccccc2)CC1)NS(=O)(=O)c1ccc(Cl)cc1,?,3%,16µM*,18µM*,i,?
O=C(COC(=O)/C=C/c1ccc(S(=O)(=O)N2CCOCC2)cc1)NCc1ccc(Cl)cc1,-3%,0%,?,26µM*,i,i
O=C1C2CC=CCC2C(=O)N1c1ccc(OCC(O)Cn2nnc3ccccc32)cc1 (centres undefined),1%,-1%,?,23µM*,?,15µM*

# High-throughput results as filed in PubChem BioAssay.
